From PubChem BioAssay (Tox21)
Several values for one entry are separate records, joined by “and”; a condition that tells them apart may be missing. Equal entries are not always repeated. Results filed as inconclusive are left out. Activity calls are given as the source filed them. Unless noted, calls come from the whole dose curve; as a rule, active = well fitted curve in the direction sought with a large enough effect in the repeat runs; inconclusive = weak or mixed curves; inactive = no such curve, though single readings can be large; an effect the other way counts as inactive or inconclusive.

Key:
[1] = qHTS assay to identify small molecule antagonists of the retinoid acid receptor (RAR) signaling pathway - cell viability counter screen (AID 1159551); note: nearly all actives have a fitted effect of over 35% in size; note: potency is the fitted concentration of half-maximal effect
In short: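 Cytotoxicity counter screen: ATP content quantified by CellTiter-Glo luminescence in C3RL4 cells treated 6 hr at 37 C with compound and retinol (1 uM final). Cells plated at 1,000/well and cultured overnight before dosing.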

[2] = qHTS assay to identify small molecule antagonists of the retinoic acid receptor (RAR) signaling pathway (AID 1159552; note: nearly all actives have a fitted effect of over 50% in size; note: potency is the fitted concentration of half-maximal effect)
In short: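 Luminescent RARE reporter read-out in C3RL4 cells: 6 hr co-treatment at 37 C of test compounds with retinol at 1 uM final. Cells plated overnight beforehand; luciferase reagent incubated 30 min at room temperature before reading.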

[3] = qHTS assay to identify small molecule agonists of the retinoic acid receptor (RAR) signaling pathway (AID 1159553); note: potency is the fitted concentration of half-maximal effect
In short: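 Luminescence was measured 30 min after luciferase reagent addition at room temperature. Before that, C3RL4 reporter cells (1,000 per well, plated overnight) were treated with compound for 6 hr at 37 C and 5% CO2.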

[4] = qHTS assay to identify small molecule antagonists of the estrogen related receptor (ERR) signaling pathway from Tox21 library - cell viability counter screen (AID 1224834); note: nearly all actives have a fitted effect of over 30% in size; note: potency is the fitted concentration of half-maximal effect
In short: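 CellTiter-Fluor fluorescence, read after 30 min at 37 C, measures viability of ERR cells. Cells plated at 2,000/well and incubated 6 h before pin-tool compound addition, then exposed 17.5 hours at 37 C.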

[5] = biological target: Luciferin 4-monooxygenase (Photinus pyralis) (UniProt P08659); assay: qHTS assay to identify small molecule inhibitors of firefly luciferase (AID 1224835); note: nearly all actives have a fitted effect of over 25% in size; note: potency is the fitted concentration of half-maximal effect
In short: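 Biochemical qHTS: compounds run as interplate titrations against purified firefly enzyme, with D-luciferin and ATP each at its KM concentration. Light output recorded by CCD imaging.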

[6] = qHTS assay to identify small molecule agonists of the constitutive androstane receptor (CAR) signaling pathway - cell viability counter screen (AID 1224836); note: nearly all actives have a fitted effect of over 45% in size; note: potency is the fitted concentration of half-maximal effect
In short: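 Cell viability multiplexed with the CAR agonist screen: CellTiter-Fluor fluorescence after 23 hr at 37 C. HepG2-CYP2B6-hCAR cells got compounds at 15 concentrations with PK11195 at 0.75 uM final.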

[7] = qHTS assay to identify small molecule antagonists of the constitutive androstane receptor (CAR) signaling pathway - cell viability counter screen (AID 1224837); note: nearly all actives have a fitted effect of over 45% in size; note: potency is the fitted concentration of half-maximal effect
In short: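 Cytotoxicity counter-screen: CellTiter-Fluor fluorescence after 23 h compound exposure (15-point qHTS) in double-stable HepG2-CYP2B6-hCAR cells, with 50 nM CITCO added.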

[8] = biological target: Nuclear receptor subfamily 1 group I member 3 (Homo sapiens) (UniProt Q14994); assay: qHTS assay to identify small molecule antagonists of the constitutive androstane receptor (CAR) signaling pathway (AID 1224838);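 note: HepG2 cells stably expressing hCAR with CYP2B6 luciferase reporter stimulated by CITCO; nearly all actives have a fitted effect of over 40% in size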; note: potency is the fitted concentration of half-maximal effect
In short: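 Antagonism measured as luciferase signal (ONE-Glo, 30 min, room temperature) in CAR-stimulated cells: HepG2-CYP2B6-hCAR double-stable line exposed 24 hr at 37 C to compound in a 15-point series plus 50 nM CITCO.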

[9] = biological target: Nuclear receptor subfamily 1 group I member 3 (Homo sapiens) (UniProt Q14994); assay: qHTS assay to identify small molecule agonists of the constitutive androstane receptor (CAR) signaling pathway (AID 1224839); note: nearly all actives have a fitted effect of over 15% in size; note: potency is the fitted concentration of half-maximal effect
In short: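 Luminescent ONE-Glo read-out after 24 hr, 37 C exposure of double-stable HepG2-CYP2B6-hCAR reporter cells to a 15-point compound series, in the presence of 0.75 uM PK11195 (final).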

[10] = qHTS assay to identify small molecule antagonists of the estrogen related receptor signaling pathway with the pleiotropic PPARgamma coactivator (PGC) from Tox21 10K library - cell viability counter screen (AID 1224840; active = well fitted cell-killing curve with a large enough effect in the repeat runs, not every such curve was filed as active; note: nearly all actives have a fitted effect of over 40% in size; note: potency is the fitted concentration of half-maximal effect)
In short: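 Counter-screen for cytotoxicity: after 17.5 h compound exposure at 37 C, CellTiter-Fluor reagent added to PGC/ERR cells for 30 min and fluorescence read. Cells were seeded at 2,000 per well 6 h before dosing.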

[11] = qHTS assay to identify small molecule antagonists of the estrogen related receptor signaling pathway with the pleiotropic PPARgamma coactivator (PGC) from Tox21 10K library (AID 1224841; call rule not given here; note: actives are mostly falling curves and most rising ones were filed inactive; nearly all actives have a fitted effect of over 50% in size; note: potency is the fitted concentration of half-maximal effect)
In short: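 Luminescence (One-Glo, 30 min at room temperature) after 18 h compound treatment at 37 C of PGC/ERR reporter cells plated at 2,000 cells/well and settled 6 h beforehand.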

[12] = biological target: Thyrotropin receptor (Homo sapiens) (UniProt P16473); assay: qHTS assay to identify small molecule agonists of the thyroid stimulating hormone receptor (TSHR) signaling pathway (AID 1224843; calls by dose curve; note: nearly all actives have a fitted effect of over 45% in size)
In short: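 HEK293/TSHR, 800 cells/well; cpd 30 min RT; add cAMP-d2 + anti-cAMP-cryptate, 1 h RT; fluorescence read on plate reader. 15-pt titration, n=3.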

[13] = qHTS assay to identify small molecule agonists of the hypoxia (HIF-1) signaling pathway - cell viability counter screen (AID 1224844; calls by dose curve; note: nearly all actives have a fitted effect of over 50% in size; note: potency is the fitted concentration of half-maximal effect)
In short: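 Cytotoxicity measured by CellTiter-Glo ATP luminescence in the wells also read for beta-lactamase signal. Cells were HRE-bla ME-180 (2,000/well, 0.5% dialyzed FBS), exposed to compounds for 17 h at 37C.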

[14] = qHTS assay to identify small molecule agonists of the RXR signaling pathway - cell viability counter screen (AID 1159529); note: series mostly up to about 77 µM; nearly all actives have a fitted effect of over 50% in size
In short: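 CellTiter-Glo luminescence gave viability in the wells also read for beta-lactamase. Cells (RXR-alpha-UAS-bla HEK 293T, 2% charcoal-stripped FBS medium) had 5 hr plating, then 16 hr compound exposure at 37 C; tetraoctyl ammonium bromide served as positive control.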

[15] = qHTS assay to identify small molecule agonists of the estrogen related receptor signaling pathway with the pleiotropic PPARgamma coactivator (PGC) from Tox21 10K library (AID 1224842); note: nearly all actives have a fitted effect of over 15% in size
In short: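 PGC/ERR reporter cell line, 2,000 cells per well, incubated 6 h at 37 C before 23 nL compound in DMSO was added. After 18 h at 37 C, One-Glo luminescence read following 30 min at room temperature.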

[16] = qHTS assay to identify small molecule antagonists of the estrogen related receptor signaling pathway with the pleiotropic PPARgamma coactivator (PGC) cell viability counter screen (AID 1224822; note: series mostly up to about 46 µM)
In short: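 Viability counter-screen read by fluorescence intensity after 30 min with CellTiter-Fluor at 37 C; PGC/ERR reporter cells were exposed to compounds for 17.5 h at 37 C following a 6 h preincubation.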

Measured: Potency

Chain of Nuclear receptor subfamily 1 group I member 3 (Homo sapiens) (Q14994 whole entry, looked up): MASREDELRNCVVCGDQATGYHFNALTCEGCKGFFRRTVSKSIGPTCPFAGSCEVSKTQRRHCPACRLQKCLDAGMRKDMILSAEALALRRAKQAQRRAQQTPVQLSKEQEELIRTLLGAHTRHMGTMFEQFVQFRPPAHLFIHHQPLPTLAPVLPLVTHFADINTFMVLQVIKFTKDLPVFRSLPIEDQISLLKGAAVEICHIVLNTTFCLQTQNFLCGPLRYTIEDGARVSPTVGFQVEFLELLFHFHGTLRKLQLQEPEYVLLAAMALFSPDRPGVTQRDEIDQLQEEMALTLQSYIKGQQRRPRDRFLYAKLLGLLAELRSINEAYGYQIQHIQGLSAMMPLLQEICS
Chain of Thyrotropin receptor (Homo sapiens) (P16473 whole entry, looked up): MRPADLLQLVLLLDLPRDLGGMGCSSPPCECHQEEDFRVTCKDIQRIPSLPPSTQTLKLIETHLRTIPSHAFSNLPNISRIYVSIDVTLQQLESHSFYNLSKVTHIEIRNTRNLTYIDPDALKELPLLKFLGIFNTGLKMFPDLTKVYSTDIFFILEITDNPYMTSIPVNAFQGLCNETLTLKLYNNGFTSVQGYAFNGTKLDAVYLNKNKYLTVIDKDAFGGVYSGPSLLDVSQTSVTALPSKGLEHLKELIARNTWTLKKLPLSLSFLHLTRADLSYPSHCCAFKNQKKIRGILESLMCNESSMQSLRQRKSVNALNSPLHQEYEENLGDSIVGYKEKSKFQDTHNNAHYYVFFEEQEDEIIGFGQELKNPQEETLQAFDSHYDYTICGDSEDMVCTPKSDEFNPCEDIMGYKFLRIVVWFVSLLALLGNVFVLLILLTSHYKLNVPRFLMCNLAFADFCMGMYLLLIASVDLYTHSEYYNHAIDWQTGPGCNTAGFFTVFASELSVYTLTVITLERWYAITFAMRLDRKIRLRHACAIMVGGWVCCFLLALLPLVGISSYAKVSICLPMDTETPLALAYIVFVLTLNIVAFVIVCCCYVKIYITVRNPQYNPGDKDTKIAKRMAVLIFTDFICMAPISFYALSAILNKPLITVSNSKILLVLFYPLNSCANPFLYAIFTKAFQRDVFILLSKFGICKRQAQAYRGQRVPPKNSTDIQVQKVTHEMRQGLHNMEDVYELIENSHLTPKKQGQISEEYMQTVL
Chain of Luciferin 4-monooxygenase (Photinus pyralis) (P08659 whole entry, looked up): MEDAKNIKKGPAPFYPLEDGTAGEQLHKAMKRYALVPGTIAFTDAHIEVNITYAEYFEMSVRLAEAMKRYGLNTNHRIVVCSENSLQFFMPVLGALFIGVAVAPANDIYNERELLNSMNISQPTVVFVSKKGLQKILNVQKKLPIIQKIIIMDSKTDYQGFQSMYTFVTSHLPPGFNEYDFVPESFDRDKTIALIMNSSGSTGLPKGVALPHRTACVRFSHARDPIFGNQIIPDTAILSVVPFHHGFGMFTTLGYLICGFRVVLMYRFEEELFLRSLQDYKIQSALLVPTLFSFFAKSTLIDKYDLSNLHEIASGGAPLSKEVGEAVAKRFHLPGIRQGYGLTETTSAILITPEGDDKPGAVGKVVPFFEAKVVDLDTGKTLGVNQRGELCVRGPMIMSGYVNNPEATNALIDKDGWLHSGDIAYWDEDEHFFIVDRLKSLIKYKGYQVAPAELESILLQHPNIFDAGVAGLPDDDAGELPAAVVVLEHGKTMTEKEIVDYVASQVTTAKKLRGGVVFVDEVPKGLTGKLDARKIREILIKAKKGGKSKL

CC(C)(O)c1ccc(CNC(=O)c2cccnc2Oc2ccc(F)cc2)cc1
active: [9] 27.3 µM | [11] 48.6 µM
inactive: [1] | [2] | [3] | [4] | [5] | [6] | [7] | [8] | [10] | [12] | [13]

C1CCCNCCC1
inactive: [14] | [4] | [5] | [6] | [7] | [10] | [15] | [12] | [13]
active: [11] 4.32 µM

CC(C)(COC(=O)c1ccccc1)COC(=O)c1ccccc1
inactive: [14] | [4] | [6] | [7] | [8] | [9] | [10] | [13]

CCCCCCCC#N
inactive: [1] | [4] | [5] | [6] | [7] | [10] | [11] | [15] | [12] | [13]

CCCNCC(O)COc1ccccc1C(=O)CCc1ccccc1 (configuration not stated)
inactive: [1] | [16] | [6] | [7] | [8] | [9] | [10] | [12] | [13]

CC1=CC[C@H](C(C)C)C=C1
inactive: [1] | [4] | [5] | [6] | [7] | [8] | [9] | [10] | [13]

C=CC(=O)OCCOCCOCCOCCOC(=O)C=C
inactive: [5] | [9] | [12]
active: [2] 48.8 µM and 42.9 µM | [3] 19.4 µM and 17.1 µM | [4] 30.8 µM and 24.1 µM | [6] 54.8 µM and 60.6 µM | [7] 48.8 µM and 54 µM | [8] 61.4 µM | [10] 27.4 µM and 27.1 µM

CN(C)c1ccc(C(c2ccccc2)c2ccc(N(C)C)cc2)cc1
inactive: [1] | [5] | [6] | [7] | [8] | [9] | [10] | [15] | [12] | [13]

O=[N+]([O-])c1cccc(S(=O)(=O)O)c1
active: [4] 43.9 µM
inactive: [1] | [3] | [9] | [15] | [13]

CCN(CC)c1ccc2c(-c3ccccc3C(=O)O)c3ccc(=[N+](CC)CC)cc-3oc2c1
inactive: [8] | [15]
active: [1] 19.3 µM | [4] 7.7 µM | [5] 11.2 µM | [6] 7.7 µM | [7] 7.7 µM | [10] 17.2 µM

CC1=CCCC(C)(C)C12CCC(C)O2 (configuration not stated)
inactive: [1] | [4] | [5] | [6] | [7] | [10] | [13]

O[C@@H](COc1cccc2ncccc12)CN1CCN(C2c3ccccc3[C@@H]3[C@H](c4ccccc42)C3(F)F)CC1 (some centres not stated)
active: [4] 9.44 µM
inactive: [1] | [5] | [9] | [13]

COc1ccc(S(=O)(=O)N2C(=O)[C@@](c3ccccc3OC)(N3C[C@H](O)C[C@H]3C(=O)N(C)C)c3cc(Cl)ccc32)c(OC)c1
active: [4] 30.6 µM | [6] 30.6 µM | [7] 24.3 µM | [10] 30.6 µM
inactive: [1] | [3] | [5] | [8]

CCc1cc(C2=C(C(=O)O)N(c3ccccc3C(F)(F)F)S(=O)(=O)c3ccccc32)cc2c1OCO2
inactive: [1] | [5] | [9]
active: [4] 7.61 µM | [11] 30.3 µM | [13] 21.6 µM

O=C1CCCCCCCCCCCC(=O)OCCO1
inactive: [4] | [5] | [6] | [7] | [8] | [9] | [10] | [11] | [15] | [13]

CC(C)Nc1ccc(NC(C)C)c2c1C(=O)c1ccccc1C2=O
active: [1] 25.3 µM | [4] 20.1 µM | [5] 33 µM
inactive: [3] | [6] | [7] | [8] | [9]
